Test results taken from PubChem BioAssay AID2599 (Sanford-Burnham Center for Chemical Genomics, 2010).
Among all 330,000 compounds or so, about 5,800 (1.8%) were called active.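 Rule for the calls: active = inhibition above about 50% at the single tested dose (limit read from the data); inactive = the rest.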 The sample as a whole holds a higher share of actives than the screen did.

These compounds were tested against Sentrin-specific protease 6 (Homo sapiens) (UniProt Q9GZR1) (assay: inhibition of human SENP6 catalytic domain – biochemical, luminescence, uHTS, primary screen (AID 2599;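 note: plate controls were DMSO wells with enzyme for no effect and DMSO wells lacking enzyme for full effect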)). Conditions: Recombinant SENP6 catalytic domain, aminoluciferin luminescence; at 10 µM; active compounds read high.
Sequence of Sentrin-specific protease 6 (Homo sapiens) (Q9GZR1 628-1112 limits assumed): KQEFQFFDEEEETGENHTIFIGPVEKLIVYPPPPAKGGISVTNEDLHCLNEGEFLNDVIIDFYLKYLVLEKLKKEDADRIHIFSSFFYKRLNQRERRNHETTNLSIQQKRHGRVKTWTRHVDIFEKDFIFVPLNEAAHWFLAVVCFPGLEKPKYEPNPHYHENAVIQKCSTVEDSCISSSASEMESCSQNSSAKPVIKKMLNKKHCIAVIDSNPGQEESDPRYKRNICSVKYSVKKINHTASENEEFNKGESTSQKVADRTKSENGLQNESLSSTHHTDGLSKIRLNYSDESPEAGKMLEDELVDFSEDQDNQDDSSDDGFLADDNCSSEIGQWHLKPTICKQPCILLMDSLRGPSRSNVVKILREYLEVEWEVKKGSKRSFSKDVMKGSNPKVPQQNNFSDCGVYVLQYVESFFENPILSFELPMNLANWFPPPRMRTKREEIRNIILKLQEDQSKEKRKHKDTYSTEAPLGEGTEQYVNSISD
For `CN(C)CCCNC(=O)c1cc(C(=O)Cc2ccc(Cl)cc2)c[nH]1`, the inhibition was -9.62% (inactive). In the case of `CC(OC(=O)c1cc2ccccc2[nH]1)C(=O)N(C)c1ccccc1` (stereo unspecified), the inhibition was -10.7% (inactive). In the case of `O=C(CCN1C(=O)[C@H]2CC=CC[C@H]2C1=O)NCc1nc(-c2ccccc2)no1`, the inhibition was -11% (inactive). For `CCOC(=O)c1cnc2[nH]c3ccccc3n2c1=O`, the inhibition was 83% (active). In the case of `O=C(Nc1ncc([N+](=O)[O-])s1)C1COc2ccccc2O1` (stereo unspecified), the inhibition was 97.8% (active). With `CCCCOc1ccc(-c2nnc(-c3ccco3)o2)cc1` the inhibition was 67.2% (active). `COc1cc(/C=N/NC(=O)c2ccc(N3CCCC3=O)cc2)ccc1O` was tested, and the inhibition was -7.53% (inactive). For `Cc1c(Cl)c([N+](=O)[O-])nn1CC(=O)NCC1CCCO1` (stereo unspecified), the inhibition was -2.16% (inactive). For `COc1ccc(-c2cn3cccnc3n2)cc1`, the inhibition was -11.4% (inactive). In the case of `O=C(NCC(c1ccco1)N1CCc2ccccc2C1)c1ccccc1Cl` (stereo unspecified), the inhibition was -27.1% (inactive). With `Cc1ccc(C(=O)N/N=C/c2cccc3ccccc23)cn1` the inhibition was -7.6% (inactive). `Cc1ccc2nc(/C(C#N)=C\c3ccc(OC(=O)c4cccs4)cc3)[nH]c2c1` was tested, and the inhibition was -7.94% (inactive). In the case of `CN1CCN(c2ccc(NC(=O)c3ccc4c(c3)OCCO4)cc2Cl)CC1`, the inhibition was 3.53% (inactive). `CN(CC(=O)Nc1ccc(Cl)cc1)CC(=O)Nc1cccc2ccccc12` was tested, and the inhibition was -2.99% (inactive). `COc1cc(SC)ccc1C(=O)NNC(=O)C1COc2ccccc2O1` (stereo unspecified) was tested, and the inhibition was -13.5% (inactive). `COc1cc(OC)cc(C(=O)OCC(=O)Nc2ccc(F)cc2F)c1` was tested, and the inhibition was 3.41% (inactive). For `COC(=O)c1sc(NC(=O)c2ccc(OC)cc2OC)nc1C`, the inhibition was 74% (active). In the case of `COc1ccc(CCNC(=O)CSCc2ccc(Br)cc2)cc1OC`, the inhibition was 1.68% (inactive). With `CCC(C)Cn1c(O)cc2nn(-c3nc4ccccc4s3)c(=O)c-2c1C` (stereo unspecified) the inhibition was -3.5% (inactive). `CCc1ccc(C(=O)OCC(=O)NCC(F)(F)F)cc1` was tested, and the inhibition was -1.8% (inactive). For `Nc1ccc(S(=O)(=O)Nc2nccc(/C=C/c3ccc(Br)s3)n2)cc1`, the inhibition was 4.55% (inactive). With `CCc1cccc(C)c1NC(=O)COC(=O)Cc1ccsc1` the inhibition was -15.1% (inactive). In the case of `O=C(Nc1ccccc1Cc1ccccc1)c1ccc2c(c1)SC1=NS(=O)(=O)CCN12`, the inhibition was -1.13% (inactive). `O=C1CCC(=O)N(c2ccccc2)N1` was tested, and the inhibition was -18.9% (inactive). For `COc1ccc(/C=N/OCc2ccccc2C#N)c(OC)c1`, the inhibition was -10.3% (inactive). `O=C(c1ccc2nc(N3CCOCC3)sc2c1)N1CCN(c2ccc(Cl)cc2)CC1` was tested, and the inhibition was -6.6% (inactive). In the case of `C(=N\Nc1ccc2ccccc2n1)/c1ccc2c(c1)OCO2`, the inhibition was 91.4% (active). In the case of `COc1cc(/C=C(\C#N)c2nc3ccccc3[nH]2)ccc1O`, the inhibition was 92.4% (active). With `Cc1ccc(F)c(NC(=O)CCOc2ccccc2C)c1` the inhibition was 5.27% (inactive). For `CCCCC(O)(CCCC)C(=O)NN(C(=O)CCl)c1ccccc1`, the inhibition was -17.7% (inactive). With `Cn1ncc2c(NNC(=O)Cc3cccc4ccccc34)ncnc21` the inhibition was -8.95% (inactive). For `Cc1nc(NC(CC(C)C)C(=O)O)c2nc(C)oc2n1` (stereo unspecified), the inhibition was 7.07% (inactive). For `O=C(O)c1ccccc1C(=O)Nc1nc(-c2ccccc2)cs1`, the inhibition was -12.1% (inactive). `NC(=O)c1ccc(Nc2ccc3nonc3c2[N+](=O)[O-])cc1` was tested, and the inhibition was 6.58% (inactive). `Cn1c(N)c(C(=O)COC(=O)/C=C/c2ccc(OC(F)F)cc2)c(=O)n(C)c1=O` was tested, and the inhibition was -13.8% (inactive). For `CCN1C(=O)c2cccc3c(S(=O)(=O)Nc4ccccc4O)ccc1c23`, the inhibition was -9.84% (inactive). `CCOc1ccc(C(c2c(C)[nH][nH]c2=O)c2c(C)[nH][nH]c2=O)cc1OCC` was tested, and the inhibition was 16.7% (inactive). `COc1cccc(-n2c(=S)[nH]c3c(oc4ccccc43)c2=O)c1` was tested, and the inhibition was -5.17% (inactive). `O=C(Nc1ccncc1)c1ccc([N+](=O)[O-])cc1Cl` was tested, and the inhibition was -18.8% (inactive). `COc1ccc(C2CC(c3cccs3)=NN2c2ccccc2)cc1` (stereo unspecified) was tested, and the inhibition was -18.7% (inactive). In the case of `COc1ccc(-c2csc(NC(=O)COC(=O)Cc3ccc(Cl)cc3Cl)n2)cc1`, the inhibition was 20.8% (inactive). For `CC(=O)Nc1ccc(NC(=O)C(NS(=O)(=O)c2ccc3c(c2)OCCO3)C(C)C)cc1` (stereo unspecified), the inhibition was 16.7% (inactive). `CCOc1cnc(C(=O)NNC(=O)c2ccccc2Br)o1` was tested, and the inhibition was -9.25% (inactive). `CCc1noc(C)c1C(=O)Nc1nc2ccc(OC)cc2s1` was tested, and the inhibition was 59.6% (active). `c1ccc(-c2noc(-c3cccs3)n2)nc1` was tested, and the inhibition was 92% (active). In the case of `CCN(CC)CCOCCOc1ccc(Cl)c2ccccc12`, the inhibition was -6.66% (inactive). For `O=C(OCc1ccccc1F)c1ccc2c(c1)OCCO2`, the inhibition was 95.5% (active). In the case of `O=C(/C=C/c1ccc([N+](=O)[O-])o1)NNC(=O)c1ccc(F)cc1`, the inhibition was -1.45% (inactive). For `Cc1ccnc(-n2sc3ccccc3c2=O)n1`, the inhibition was 2.11% (inactive). For `CC(C)n1cnc2c(NCc3ccccc3)cc(OCC3CCN(C)CC3)cc21`, the inhibition was 77.9% (active). `COc1ccccc1-c1nnc(NC(=O)c2ccc3ncsc3c2)o1` was tested, and the inhibition was -1.73% (inactive). `CC(C)(C)CC(C)(C)NCC(O)COCCOc1ccc(Br)cc1` (stereo unspecified) was tested, and the inhibition was 9.07% (inactive). In the case of `N#Cc1ccccc1NC(=O)c1ccc2c(c1)OCO2`, the inhibition was -12.5% (inactive). With `CC(NC(=O)COC(=O)c1ccc2ccccc2n1)c1ccccc1` (stereo unspecified) the inhibition was -2.28% (inactive). With `C/C(=C\c1ccco1)C1Nc2cccc3cccc(c23)N1` the inhibition was -84.6% (inactive). For `CCc1nn(CCCN2CCN(c3cccc(Cl)c3)CC2)c(=O)n1CCOc1ccccc1`, the inhibition was -12% (inactive). `O=C(Nc1cc2ccccc2oc1=O)C1CCCCC1` was tested, and the inhibition was 62.5% (active). With `CNc1nc(SC)nc(N(C#N)CC(=O)OC)n1` the inhibition was 11.5% (inactive). With `CC(C(=O)N1CCc2ccccc21)N(C)CC(=O)Nc1ccc(F)cc1` (stereo unspecified) the inhibition was -18.7% (inactive). With `O=C(Nc1cccc(C(=O)N2CCCC2)c1)c1ccccc1` the inhibition was -14.4% (inactive). In the case of `COc1ccc(C(=O)C2CCCN(C(=O)c3cc(C)on3)C2)cc1F` (stereo unspecified), the inhibition was 4.97% (inactive). For `O=C(COc1ccc(NC(=O)c2ccccc2[N+](=O)[O-])cc1)c1ccc(F)cc1`, the inhibition was -17.5% (inactive). For `Fc1c(F)c(C(F)(F)F)c(F)c(F)c1N1CCN(c2ccc3nnc(C(F)(F)F)n3n2)CC1`, the inhibition was 3.56% (inactive). With `COc1ccc(CCNC(=O)CCNS(=O)(=O)c2cc(Br)cnc2N)cc1OC` the inhibition was -5.77% (inactive). With `COc1ccc(C(=O)Nc2cc(C)c(NC(=O)c3ccccc3OC)cn2)cc1` the inhibition was 37.3% (inactive). In the case of `CC(OC(=O)Cc1ccc(F)cc1)C(=O)N1CCc2ccccc21` (stereo unspecified), the inhibition was 8.22% (inactive). In the case of `N=c1c2c3c(sc2ncn1CCCN1CCOCC1)CCCCC3`, the inhibition was 3.22% (inactive). With `O=C(Nc1ccncc1)c1ccccc1[N+](=O)[O-]` the inhibition was -15.3% (inactive). With `Cc1ccc(-c2nc3ccccc3[nH]2)cc1N` the inhibition was 91% (active). In the case of `COc1ccc(/C=N/Nc2ccccc2C(=O)O)cc1`, the inhibition was 93.1% (active). In the case of `Cc1cccc(CSc2nc3c(c(=O)n2C)SCC3)c1`, the inhibition was 21.2% (inactive). In the case of `Fc1ccc2nc(N3CCCCC3)sc2c1`, the inhibition was 89.5% (active). With `Cc1ccc(-c2cn(S(=O)(=O)c3cccc([N+](=O)[O-])c3)nc2N)cc1` the inhibition was -7.28% (inactive). In the case of `COc1ccc2oc(C(=O)NCc3ccco3)c(C)c2c1`, the inhibition was -9.13% (inactive). `S=c1[nH]c(-c2cccs2)cn1-c1ccccc1` was tested, and the inhibition was -4.29% (inactive). For `COc1cc(SC)ccc1C(=O)N(Cc1ccccc1)c1ccccc1`, the inhibition was -10.9% (inactive). For `Cc1csc(NC(=O)c2ccc(C)s2)n1`, the inhibition was 0.083% (inactive). With `COc1ccc(S(=O)(=O)N2CCC(C(=O)NCCC(=O)NCc3cccc(OC)c3)CC2)cc1` the inhibition was 0.176% (inactive). With `COc1ccc(CNC(=O)COc2ccccc2C(=O)c2cnn(-c3ccccc3)c2)cc1OC` the inhibition was 82.5% (active). `CC(C)Oc1ccc(CN2CCC(n3nccc3NC(=O)c3cccnc3)CC2)cc1` was tested, and the inhibition was 0.591% (inactive). `COc1ccc(C(=O)Nc2ccc(F)cc2F)cc1` was tested, and the inhibition was 76.1% (active). `CCOC(=O)c1cccc(NC(=O)c2ccc(F)cc2F)c1` was tested, and the inhibition was 53.3% (active). `O=C(CCc1n[nH]c(=O)[nH]c1=O)N/N=C/c1ccc(Br)o1` was tested, and the inhibition was -16.6% (inactive). In the case of `N#C/C(=C(/O)COC(=O)COc1ccc(Cl)cc1)c1nc2ccccc2[nH]1`, the inhibition was -13.3% (inactive). With `CCOc1cc(/C=N/n2cnnc2)c(Br)cc1O` the inhibition was 12.6% (inactive). `CCCCC(c1nnnn1CS(=O)(=O)c1ccc(C)cc1)N1CCC(C(N)=O)CC1` (stereo unspecified) was tested, and the inhibition was -48.9% (inactive). `COc1ccc2occ(C(=O)c3ccc(N=C(C)N(C)C)cc3)c2c1` was tested, and the inhibition was 62.1% (active). In the case of `COc1cc(NC(=O)c2ccc3c(c2)OCO3)ccc1NC(=O)c1cccs1`, the inhibition was -45.6% (inactive). With `COc1ccc(CNC(=O)C(c2ccc(O)cc2)N(Cc2ccco2)C(=O)c2snc(C(N)=O)c2N)cc1` (stereo unspecified) the inhibition was -5.39% (inactive). `CC(C)c1ccccc1OCC(O)CN(CC(O)COc1cccc2ccccc12)C(C)C` (stereo unspecified) was tested, and the inhibition was -38.4% (inactive). `COc1ccc(/C=N/NC(=O)c2ccncc2)cc1CN1CCCc2ccccc21` was tested, and the inhibition was -2.09% (inactive). In the case of `Cc1ccc(/C=N/NC(=O)c2cc3ccccc3cc2O)o1`, the inhibition was 73.7% (active). In the case of `CC(C)CNC(=O)c1cc(-c2ccc(Br)cc2)on1`, the inhibition was -1.36% (inactive). For `COc1ccc(C(CNC(=O)c2cc3c(s2)CCCC3)N2CCOCC2)cc1` (stereo unspecified), the inhibition was 3.85% (inactive). With `O=C1C2C3C=CC(C3)C2C(=O)N1c1ccc(-c2nc3ccccc3c(=O)o2)cc1` (stereo unspecified) the inhibition was -7.9% (inactive). `Clc1ccccc1SCc1nc2ccccc2[nH]1` was tested, and the inhibition was 39.4% (inactive).
